We go through 40 compounds from PubChem BioAssay (EPA / NIEHS).

Molecules are shown by their SMILES. Records with an inconclusive call do not appear. Active and inactive are the calls of the source. Rule for the calls: active = hit-call score of the fitted dose curve at least 0.9, where 1 is the maximum; inconclusive = response in the unintended direction; inactive = score below 0.9.

Read-out in this test: alkyl and aryl transferase (GSTA2), GSTA2 (gene 2939)
Description: CLD_GSTA2_48hr: CellzDirect (CLD) Gene Expression Assay for alkyl and aryl transferase (GSTA2) at 48 hours (AID 2283708).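 Note: active means mRNA induction above DMSO vehicle baseline.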 As for the experimental part:
CLD_48hr is a cell-based, multiplexed-readout assay that uses hepatocyte, a human liver primary cell, with measurements taken at 48 hours after chemical dosing in a 96-well plate.CLD_GSTA2_48hr is one of 16 assay component(s) measured or calculated from the CLD_48hr assay. It is designed to make measurements of mRNA induction, a form of inducible reporter, as detected with chemiluminescence signals by Quantitative Nuclease Protection Assay (qNPA) technology.Data from the assay component CLD_GSTA2_48hr was analyzed at the endpoint, CLD_GSTA2_48hr, in the positive analysis fitting direction relative to DMSO as the negative control and baseline of activity. Using a type of inducible reporter, gain-of-signal activity can be used to understand changes in the reporter gene as they relate to the gene GSTA2. Furthermore, this assay endpoint can be referred to as a primary readout. To generalize the intended target to other relatable targets, this assay endpoint is annotated to the transferase intended target family, where subfamily is alkyl and aryl transferase.
Human hepatocyte cultures were treated daily for two consecutive days with fresh dosing solutions containing appropriate concentrations of the 320 ToxCast chemicals (chemical identities were blinded to CellzDirect and other ToxCast collaborators), vehicle control (0.2% DMSO), and positive control inducers as summarized in Table 1. […] These replicate data, coupled with internal replicates designed within the blinded ToxCast chemical library, provided additional data to evaluate interindividual differences between hepatocyte preparations and their potential impact on chemical profiles.Cell morphology and integrity were evaluated using phase-contrast microscopy as an indicator of hepatocyte cell health (Tyson & Green, 1987). Cultures for each treatment group (i.e., media, vehicle [0.2% DMSO], positive control inducers [multiple concentrations], and the ToxCast chemicals [multiple concentrations]) were observed and cell morphology was assessed relative to vehicle control cultures at each harvest time point (0, 6, 24, or 48 h). […] Images were evaluated at the conclusion of the study to assess changes in cell integrity and account for the effects of chemical exposure on uncharacteristic changes in concentration-dependent gene expression profiles. The results from these determinations of apparent cytotoxicity were annotated (yes/no) alongside the corresponding qNPA data for reference.At the conclusion of each treatment period, hepatocyte cultures (96-well) were washed with 1 volume of HBSS, lysed by addition of 25 ul ArrayPlate lysis buffer (HTG, Tucson, AZ), and 70 ul/well of Denaturation Oil, denatured by incubation at 95C for 10 min, and frozen at approximately -70C until analysis by nuclease protection assay (qNPA) (Roberts et al., 2007). For qNPA analysis, cell lysates were thawed at 50C for approximately 30 min, qNPA probes were added, and samples were incubated at 95C for 10 min to begin the detection process by denaturing the target RNA, dissociating the duplexes and secondary structure hybridization. At the conclusion of the hybridization period, S1 nuclease reagent was added to each sample to digest all nonprotected nucleotides at 50C for 60-90 min. At the conclusion of the S1 nuclease digestions, all reactions were stopped by transfer of all the samples to fresh plates containing stop solution and incubated at 95C for 15 min to deactivate the enzyme, dissociate the mRNA/ DNA probe heterodimers, and hydrolyze the resulting single stranded mRNA, leaving a stoichiometric amount of single-stranded DNA nuclease protection probe, unmodified in sequence, as the only intact oligonucleotide left in the sample. Neutralization solution was subsequently applied to cooled (room temperature) plates, and samples were transferred to ArrayPlates for overnight incubations at 50Cto allow probes to be captured onto programmed locations on the ArrayPlates. […]
As to `CC(C)Oc1cc(-n2nc(C(C)(C)C)oc2=O)c(Cl)cc1Cl`, the call was inactive.

Regarding `COP(=S)(OC)Oc1nc(Cl)c(Cl)cc1Cl`, the result was inactive.

For the compound `N#Cc1cc(Br)c(O)c(Br)c1`, the call was inactive.

With `CCOc1cc(Oc2ccc(C(F)(F)F)cc2Cl)ccc1[N+](=O)[O-]`, the outcome was inactive.

Consider `CC(C)C1(C)N=C(c2nc3ccccc3cc2C(=O)O)NC1=O` (stereo not given), for which the compound was called inactive.

For the compound `COC(=O)C(C)Oc1ccc(Oc2ccc(Cl)cc2Cl)cc1` (stereo not given), the compound was called inactive.

With `CCCC1COC(Cn2cncn2)(c2ccc(Cl)cc2Cl)O1` (stereo not given), the compound was classed as inactive.

For `CCCCNC(=O)OCC#CI`, the compound was called inactive.

Take `C#CCOS(=O)OC1CCCCC1Oc1ccc(C(C)(C)C)cc1` (stereo not given): the compound was called inactive.

For `CCON=C(CC)C1=C(O)CC(c2c(C)cc(C)cc2C)CC1=O` (stereo not given), the call was inactive.

In the case of `CCc1nn(C)c(C(=O)NCc2ccc(C(C)(C)C)cc2)c1Cl`, the compound was called inactive.

Consider `CCCCOC(=O)c1ccccc1C(=O)OCCCC`, for which the outcome was inactive.

On to `Oc1ccccc1-c1ccccc1`, for which the result was inactive.

Regarding `CCNc1nc(Cl)nc(NC(C)C)n1`, the compound was classed as inactive.

For `COC(=O)c1ccccc1C(=O)OC`, the result was inactive.

As for `O=C(O)c1nc(Cl)ccc1Cl`, the result was inactive.

`COc1cnc(OC)n2nc(NS(=O)(=O)c3c(OCC(F)F)cccc3C(F)(F)F)nc12`: the call was inactive.

With `COC(=O)C=C(C)OP(=O)(OC)OC`, the compound was called inactive.

Take `CCOC(=O)CC(SP(=S)(OC)OC)C(=O)OCC` (stereo not given): the result was inactive.

`CC(C)(C)c1ccc(CSc2cnn(C(C)(C)C)c(=O)c2Cl)cc1`: the result was inactive.

`Fc1ccc(Oc2ccnc3cc(Cl)cc(Cl)c23)cc1`: the outcome was inactive.

As to `CCCN(CCC)c1c([N+](=O)[O-])cc(S(N)(=O)=O)cc1[N+](=O)[O-]`, the compound was called inactive.

With `OC(c1ccc(Cl)cc1)(c1cncnc1)c1ccccc1Cl` (stereo not given), the AC50 was 15.8 µM (active).

Regarding `C=CCC1=C(C)C(OC(=O)C2C(C=C(C)C)C2(C)C)CC1=O` (stereo not given), the call was inactive.

With `N#CC(CCc1ccc(Cl)cc1)(Cn1cncn1)c1ccccc1` (stereo not given), the call was inactive.

Consider `CNC(=S)S`, for which the call was inactive.

For `COP(N)(=O)SC` (stereo not given), the call was inactive.

With `COc1nc(C)nc(NC(=O)NS(=O)(=O)c2ccccc2Cl)n1`, the compound was classed as inactive.

As to `CCOC(=O)C(Cl)Cc1cc(-n2nc(C)n(C(F)F)c2=O)c(F)cc1Cl` (stereo not given), the call was inactive.

Consider `CNC(=O)ON=CC(C)(C)SC`, for which the call was inactive.

Turning to `COC(=O)N(OC)c1ccccc1COc1ccn(-c2ccc(Cl)cc2)n1`, the AC50 is 33.8 µM (active).

Consider `CC1COC(Cn2cncn2)(c2ccc(Oc3ccc(Cl)cc3)cc2Cl)O1` (stereo not given), for which the result was inactive.

As for `CO/C=C(/C(=O)OC)c1ccccc1Oc1cc(Oc2ccccc2C#N)ncn1`, the AC50 was 20 µM (active).

With `CN(C)C(=S)SSC(=S)N(C)C`, the compound was classed as inactive.

On to `C=CC1(C)OC(=O)N(c2cc(Cl)cc(Cl)c2)C1=O` (stereo not given), for which the result was inactive.

As to `COc1nc(C)nc(NC(=O)NS(=O)(=O)c2ccccc2CCC(F)(F)F)n1`, the call was inactive.

For the compound `CC(Oc1ccc(Cl)cc1Cl)C(=O)O` (stereo not given), the compound was called inactive.

In the case of `N#Cc1nn(-c2c(Cl)cc(C(F)(F)F)cc2Cl)c(N)c1S(=O)C(F)(F)F` (stereo not given), the AC50 is 4.25 µM (active).

On to `C=CCC1=C(C)[C@@H](OC(=O)[C@@H]2[C@@H](C=C(C)C)C2(C)C)CC1=O`, for which the compound was called inactive.

In the case of `CCCCNC(=O)n1c(NC(=O)OC)nc2ccccc21`, the outcome was inactive.
